A selection: hits, their analogues and other compounds. The true share with any hit is near 7.8%.
NOMO-1 viab = STK33 inhibitor candidate reducing NOMO-1 cell viability; NOMO-1 AML viability, CellTiter-Glo luminescence, 72 h; inhibition, % (concentration not given with the values); 37,000 compounds, 7.5% hits; AID 2330; in the data active means inhibition above about 80%
Shh pathway inh = Sonic Hedgehog pathway inhibition; Shh-LIGHT2 Gli-luciferase reporter, 30 h; inhibition, % (no concentration beside the values); 22,000 compounds, 2.1% hits;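 active means mean inhibition across valid replicates above about 65%, limit read from the data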;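 further: pathway switched on by Shh-conditioned medium diluted 1 in 25 in low serum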
MITF inh = MITF inhibition; AID 2240; 37,000 compounds, 0.28% hits; inhibition, % (concentration not given with the values); TRPM1 promoter luciferase, luminescence, 24 h; in the data active means inhibition above about 85%;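 further: human melanocyte line stably carrying TRPM1 promoter luciferase reporter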
Starred values were filed as active, the others as inactive; u = inconclusive; x = no result given.

SMILES	NOMO-1 viab	Shh pathway inh	MITF inh
COc1ccc(S(=O)(=O)N(C)C[C@H]2Oc3ccc(NC(=O)Nc4ccc(C(F)(F)F)cc4)cc3C(=O)N([C@H](C)CO)C[C@H]2C)cc1	88*	-10	28
CCOC(=O)c1nnn2c1nc(N(CC)CC)c1ccccc12	8	x	8
C[C@@H]1CCCCO[C@@H](CN(C)C)[C@@H](C)CN([C@H](C)CO)C(=O)c2cc(NC(=O)Nc3ccccc3)ccc2O1	108*	-8	-1
O=C(CSC1CC(=O)N(c2ccc(Cl)cc2)C1=O)Nc1cccc(F)c1 (configuration not stated)	14	x	-2
C[C@@H]1CN([C@H](C)CO)C(=O)Cc2cc(NC(=O)Nc3ccccc3)ccc2O[C@H]1CN(C)CC1CC1	-14	-26	-8
C[C@H]1CN([C@@H](C)CO)C(=O)c2cc(NC(=O)C3CC3)ccc2O[C@H]1CN(C)Cc1ccc(C(=O)Nc2ccccc2N)cc1	106*	x	-15
N#C/C(=C\c1ccc(O)c(O)c1)C(=O)Nc1ccccc1	u	1	-4
CNC[C@@H]1Oc2c(NS(C)(=O)=O)cccc2C(=O)N([C@H](C)CO)C[C@H]1C	12	-8	1
CC(C)NC(=O)N(C)C[C@H]1OCCCC[C@@H](C)Oc2ccc(NC(=O)CCCN(C)C)cc2C(=O)N([C@H](C)CO)C[C@@H]1C	19	3	-25
C[C@@H]1CN([C@H](C)CO)C(=O)c2cccc(NC(=O)C3CCCCC3)c2O[C@H]1CN(C)Cc1ccc(C(F)(F)F)cc1	104*	11	64
C[C@@H]1CCCCO[C@H](CN(C)C(=O)C2CCCCC2)[C@@H](C)CN([C@H](C)CO)C(=O)c2cc(NS(=O)(=O)c3cccs3)ccc2O1	39	-6	10
COc1ccc(S(=O)(=O)N(C)C[C@H]2Oc3ccc(NC(=O)C4CCCCC4)cc3CC(=O)N([C@@H](C)CO)C[C@@H]2C)cc1	-9	-37	-6
COc1ccc(S(=O)(=O)Nc2ccc3c(c2)CC(=O)N([C@@H](C)CO)C[C@@H](C)[C@@H](CN(C)Cc2ccc(Cl)c(Cl)c2)O3)cc1	107*	38	9
C[C@@H]1CN([C@@H](C)CO)C(=O)c2cccc(NC(=O)Nc3ccc4c(c3)OCO4)c2O[C@@H]1CN(C)Cc1ccc(Oc2ccccc2)cc1	95*	56	-5
COc1ccc(CN(C)C[C@@H]2OCCCC[C@@H](C)Oc3ccc(NC(=O)Nc4ccc(OC)cc4)cc3C(=O)N([C@H](C)CO)C[C@@H]2C)cc1	22	35	7
Cc1cc2nc(SCc3nc4ccccc4[nH]3)[nH]c2cc1C	24	x	-48
C[C@H]1CN([C@@H](C)CO)C(=O)c2cccc(NC(=O)c3ccncc3)c2O[C@H]1CN(C)S(=O)(=O)c1cn(C)cn1	-11	23	0
COc1ccc(OC)c(NS(=O)(=O)c2cccc3cccnc23)c1	13	x	-12
C[C@@H]1CN([C@H](C)CO)C(=O)Cc2cc(NC(=O)Nc3ccc(C(F)(F)F)cc3)ccc2O[C@H]1CN(C)C(=O)NC1CCCCC1	14	-10	-18
CN1CCc2cccc3c2[C@H]1Cc1ccc(O)c(O)c1-3	113*	-4	5
C[C@H]1CN([C@@H](C)CO)C(=O)c2cc(NC(=O)Nc3ccc(C(F)(F)F)cc3)ccc2O[C@@H]1CN(C)S(=O)(=O)c1ccccc1	20	x	11
C[C@@H]1CN([C@@H](C)CO)C(=O)c2cc(NC(=O)NC3CCCCC3)ccc2O[C@H]1CN(C)Cc1ccc(C(=O)Nc2ccccc2N)cc1	28	x	-4
C[C@H]1CN([C@@H](C)CO)C(=O)Cc2cc(NC(=O)Nc3ccccc3)ccc2O[C@@H]1CN(C)Cc1ccc(Oc2ccccc2)cc1	58	14	2
Cc1noc(C)c1S(=O)(=O)Nc1ccc2c(c1)C(=O)N([C@@H](C)CO)C[C@@H](C)[C@@H](CN(C)Cc1ccc(Cl)c(Cl)c1)O2	82*	25	-5
Cc1ccc(S(=O)(=O)N(C)C[C@H]2Oc3ccc(NC(=O)Nc4ccc(F)cc4)cc3CC(=O)N([C@@H](C)CO)C[C@@H]2C)cc1	41	9	14
C[C@@H]1CN([C@H](C)CO)C(=O)Cc2cc(NS(=O)(=O)c3ccc(Cl)cc3)ccc2O[C@H]1CN(C)Cc1ccncc1	32	11	0

Source: PubChem BioAssay (Broad Institute)
